Experimental data as given in PubChem BioAssay (NCATS).
Inconclusive results are not listed. Entries that show only a call come without a potency. Activity calls are given as the source filed them. Calls come from the whole dose curve; as a rule, active = well fitted cell-killing curve with a large enough effect; inconclusive = small, poorly fitted or top-dose-only effect, or effect the other way; inactive = flat fitted curve, though single readings scatter.
Potency is the fitted concentration of half-maximal effect.

Test: Cell Viability - LYMP2-003 (AID 965);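 note: cells exposed to compounds for 24 h before reading; nearly all actives have a fitted effect of over 50% in size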
Settings: LYMP2-003 lymphoblastoid cell viability; series mostly up to 92.2 µM
Text: NIH Chemical Genomics Center [NCGC]
NIH Molecular Libraries Screening Centers Network [MLSCN]
National Institutes of Environmental Health Sciences [NIEHS]
National Toxicology Program [NTP]
We have developed a 1536-well cell-based assay for quantitative high throughput screening (qHTS) against a number of cell lines to determine in vitro cytotoxicity of small molecules. This particular assay uses a human lymphoblastoid cell line (LYMP2-003) purchased from Coriell Institute for Medical Research.
NCGC Assay Protocol Summary:
The CellTiter-Glo luminescent cell viability assay (Promega) is a homogeneous method to measure the number of viable cells in culture. The end point readout of this assay is based on quantitation of intracellular ATP, an indicator of metabolic activity, using the luciferase reaction. Luciferase catalyzes the oxidation of beetle Luciferin to oxyluciferin and light in the presence of ATP. The luminescent signal is proportional to amount of ATP present.
Using the CellTiter-Glo luminescent cell viability assay, the amount of cellular ATP was measured in the lymphoblastoid cell line with complete culture medium following compound treatment for 24 hours. The assay was performed in opaque white Kalypsys 1536-well plates. In the screen, tetraoctylammonium bromide was used as positive control. Library compounds were measured for their ability to cause acute toxicity in the cell line, as reflected by a decrease in intracellular ATP levels, in a concentration-dependent manner. […] AC50 values were determined from concentration-response data modeled with the standard Hill equation.
qHTS protocol for CellTiter Glo lymphoblastoid cellular assay
[Step] [Parameter] [Value] [Description]
1. Reagent; 5 uL; 2500 lymphoblastoid cells/well
2. Time; 5 hr; 37 C incubation
4. Controls; 23 nL; Tetraoctylammonium bromide 6.4pM to 92 uM
5. Time; 24 hr; 37 C incubation
6. Reagent; 5 uL; CellTiter Glo reagent
7. Time; 30 min; Room Temperature
8. Detection; Luminescence; Viewlux plate reader
Keywords: cell viability, cytotoxicity, lymphoblastoid cell line, luminescence, NTPHTS, NTPHTS_NCGC, NIEHS, DSSTox, MLSMR, MLSCN, NIH Roadmap, qHTS, NCGC
For CC/C=C\C/C=C\C/C=C\CCCCCCCC(=O)O, the Potency was 39.8 µM (active).
With Nc1nccs1 the Potency was “inactive”.
For Nc1ccc(N=Nc2ccccc2)c(N)n1, the Potency was “inactive”.
In the case of C=C1C(CCl)(CCl)C2(Cl)C(Cl)C(Cl)C1(Cl)C2(Cl)Cl (centres undefined), the Potency is reported as 50.1 µM (active).
In the case of Cc1ccc(S(=O)(=O)O)cc1C, the Potency is reported as “inactive”.
With CC(C)(C)CC(C)(C)c1ccc(OCCO)cc1 the Potency was “inactive”.
In the case of O.O.O.O.O.O.O.O=S(=O)([O-])[O-].[Co+2], the Potency is reported as “inactive”.
In the case of CC1=CC(=O)NS(=O)(=O)O1, the Potency is reported as “inactive”.
In the case of NCCN, the Potency is reported as “inactive”.
For CC(C)O, the Potency was “inactive”.
With Nc1ncnc2c1ncn2[C@H]1CC[C@@H](CO)O1 the Potency was “inactive”.
For OCC(O)CO, the Potency was “inactive”.
In the case of OB(O)O, the Potency is reported as “inactive”.
With CO/N=C(/C(=O)N[C@@H]1C(=O)N2C(C(=O)O)=C(COC(N)=O)CS[C@H]12)c1ccco1 the Potency was “inactive”.
For COC(=O)c1ccccc1O, the Potency was “inactive”.
In the case of CCOC(C)OCC, the Potency is reported as “inactive”.
With ClC(Cl)Cl the Potency was “inactive”.
For O=P(O)(O)O, the Potency was “inactive”.
In the case of Cc1ncc[nH]1, the Potency is reported as “inactive”.
For OC[C@H]1O[C@@H]2O[C@H]3[C@H](O)[C@@H](O)[C@@H](O[C@H]4[C@H](O)[C@@H](O)[C@@H](O[C@H]5[C@H](O)[C@@H](O)[C@@H](O[C@H]6[C@H](O)[C@@H](O)[C@@H](O[C@H]7[C@H](O)[C@@H](O)[C@@H](O[C@H]1[C@H](O)[C@H]2O)O[C@@H]7CO)O[C@@H]6CO)O[C@@H]5CO)O[C@@H]4CO)O[C@@H]3CO, the Potency was “inactive”.
In the case of C[C@H](CCC(=O)O)[C@H]1CC[C@H]2[C@@H]3[C@H](O)C[C@@H]4C[C@H](O)CC[C@]4(C)[C@H]3C[C@H](O)[C@]12C, the Potency is reported as “inactive”.
In the case of NC(N)=O, the Potency is reported as “inactive”.
With CCCCC the Potency was “inactive”.
For C[C@H](CCC(=O)O)[C@H]1CC[C@H]2[C@@H]3CC[C@@H]4C[C@H](O)CC[C@]4(C)[C@H]3C[C@H](O)[C@]12C, the Potency was “inactive”.
With CC1=CCC2CC1C2(C)C (centres undefined) the Potency was “inactive”.
For CO, the Potency was “inactive”.
In the case of OCc1ccccc1, the Potency is reported as “inactive”.
With c1ccc2ccccc2c1 the Potency was “inactive”.
In the case of CCCCO, the Potency is reported as “inactive”.
With Oc1ccc(/C=C/c2cc(O)cc(O)c2)cc1 the Potency was “inactive”.
In the case of CC[C@H]1OC(=O)[C@H](C)[C@@H](O[C@H]2C[C@@](C)(OC)[C@@H](O)[C@H](C)O2)[C@H](C)[C@@H](O[C@@H]2O[C@H](C)C[C@H](N(C)C)[C@H]2O)[C@](C)(O)C[C@@H](C)CN(C)[C@H](C)[C@@H](O)[C@]1(C)O, the Potency is reported as “inactive”.
In the case of O=c1n(CC2CO2)c(=O)n(CC2CO2)c(=O)n1CC1CO1 (centres undefined), the Potency is reported as 31.6 µM (active).
For OCl, the Potency was “inactive”.
For C/C=C/C=C/C(=O)O, the Potency was “inactive”.
